# Screening results as filed in PubChem.
# Hits are enriched below; roughly 0.37% of the tested compounds scored in any of these assays.
# Rab7 wt modul: modulators of GTP binding to dog Rab7 wildtype GTPase; GTP binding activity (percent of control), % at 10 µM; actives 0.055% (n = 190,000); GST-Rab7 beads, fluorescent GTP binding, flow cytometry; actives lie on both sides; untreated = 100%, excess cold GTP = 0%;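 active = fluorescent GTP binding to Rab7 beads changed by at least 20 points from the 100% baseline, either direction, mostly lower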;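 also: median green fluorescence of bound Bodipy-FL-GTP per Rab7 bead population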
# Rab2 wt GTP: changes GTP binding to wildtype dog Rab2A, up or down | GTP binding activity, % at 10 µM | actives 0.19% (n = 190,000) | P61105 | GST-Rab2 wt beads, Bodipy-GTP binding, flow cytometry;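 active = GTP binding activity at least 20 points away from 100%, either lowered or raised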;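 also: 0% = beads with excess unlabeled GTP and 100% = no-compound control corrected for plate trend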
# Rac1 wt GTP bind: alters GTP binding to wildtype human Rac1. actives 0.27% (n = 190,000). GTP binding activity (% of control), % at 10 µM. P63000. GST-Rac1 beads, fluorescent GTP binding, flow cytometry; actives lie on both sides; 0 = cold GTP competed, 100 = untreated;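 active = GTP binding activity at least 20 points away from the 100% control level, either lower or higher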
# HRas wt GTP bind: modulators of GTP binding to human HRas wildtype; GST-Ras wt beads, Bodipy-FL-GTP binding, flow cytometry; actives lie on both sides; GTP binding activity, % at 10 µM; actives 0.14% (n = 190,000);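 active = GTP binding activity at least 20% away from the 100% baseline, either lowered as inhibitor or raised as activator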;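 also: 0% = unlabeled GTP competition control and 100% = no-compound control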
# Target sequence (P01112 whole entry, looked up): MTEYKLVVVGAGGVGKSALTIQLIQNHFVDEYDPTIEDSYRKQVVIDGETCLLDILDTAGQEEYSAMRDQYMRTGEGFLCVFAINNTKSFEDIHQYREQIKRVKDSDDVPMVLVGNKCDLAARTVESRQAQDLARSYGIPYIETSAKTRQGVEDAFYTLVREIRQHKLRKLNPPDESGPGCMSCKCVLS
# Rac1 act GTP bind: modulators of GTP binding to human Rac1 activated mutant | GST-Rac1 activated beads, fluorescent GTP binding, flow cytometry; actives lie on both sides; 100% means binding = to untreated wells | P63000 | percent activity (GTP binding), % at 10 µM | actives 0.11% (n = 190,000);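 active = GTP binding at least 20 percentage points away from the 100% baseline, in either direction, so actives lie on both sides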
# Cdc42 wt GTP: changes GTP binding to wildtype human Cdc42; P60953; GST-Cdc42 beads, Bodipy-GTP binding, flow cytometry; actives lie on both sides; percent activity (GTP binding), % at 10 µM; actives 0.2% (n = 190,000);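 active = percent activity GTP binding at least 20 points away from the 100% baseline, either down as inhibitor or up as activator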;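 also: median bead fluorescence of bound Bodipy-FL-GTP at 100 nM; 0% = excess unlabeled GTP control and 100% = no compound control; below 100% means less GTP binding so inhibitor and above means activator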
# Target sequence (P60953 whole entry, looked up): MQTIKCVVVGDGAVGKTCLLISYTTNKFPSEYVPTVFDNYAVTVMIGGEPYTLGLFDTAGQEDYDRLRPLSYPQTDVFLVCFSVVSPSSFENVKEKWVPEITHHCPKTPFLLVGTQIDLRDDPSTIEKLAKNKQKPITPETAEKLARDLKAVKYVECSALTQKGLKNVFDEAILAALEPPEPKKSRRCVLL
# * = called active by the depositor; [ ] = remark or other dose.
SMILES,Rab7 wt modul,Rab2 wt GTP,Rac1 wt GTP bind,HRas wt GTP bind,Rac1 act GTP bind,Cdc42 wt GTP
O=C(CSc1nnc(-c2cccnc2)n1-c1ccc(SC(F)F)cc1)N1CCCc2ccccc21,97,97,104,103,98,99
COc1ccc(-c2noc(CCC(=O)N3CCN(c4cc(C)ccc4C)CC3)n2)cc1,85,78*,82,82,75*,80
S=C(NCCc1ccccc1)N1CCn2cccc2C1c1cccnc1 (stereo unspecified),86,80,78*,81,77*,78*
COC(=O)C1C(O)=C(C=Nc2ccc(N)cc2)C(=O)CC1(C)C (stereo unspecified),103,101,102,98,100,99
COc1ccc(C)cc1NC(=O)COC(C)=O,103,108,137*[activator],105,107,120*[activator]
CCOC(=O)c1ccc(Nc2nc(C(=O)OCC)nc3ccccc23)cc1,81,73*,82,73*,82,69*
O=C(CCN1C(=O)c2ccccc2C1=O)Nc1ccc(S(=O)(=O)N2CCOCC2)cc1,105,103,109,102,97,101
COc1ccc(CC(=O)Nc2ccc(S(=O)(=O)NC(C)C)cc2)cc1,22*,29*,27*,33*,29*,30*
CCOc1ccccc1NC(=O)CSc1ccc2nnc(-c3cccnc3)n2n1,83,64*,58*,69*,76*,65*
Cc1cccc(NC(=O)CSc2nc3c([nH]c4ccccc43)c(=O)n2C)c1,115,101,104,103,97,99
COc1cc(/C=N/Nc2nnc3c(n2)[nH]c2ccccc23)ccc1O,85,79*,86,83,93,94
C=CC#CC[N+]1(CC#Cc2ccccc2)CCOCC1,101,100,128*[activator],106,116,107
CCc1cc(C(=O)N2CCCC(CNS(=O)(=O)c3cccs3)C2)n(C)n1 (stereo unspecified),96,95,97,95,95,95
COc1ccc(OC)c(C(C(=O)NCc2ccco2)N(C(=O)Cn2nnc3ccccc32)C2CC2)c1 (stereo unspecified),116,121*[activator],130*[activator],121*[activator],119,126*[activator]
Cn1c(=O)c2c(nc(N3CCc4ccccc4C3)n2C)n(C)c1=O,85,81,69*,81,83,80*
O=C(N/N=C/c1c(O)n(Cc2ccccc2)c(=O)c2ccccc12)c1cccnc1,93,71*,55*,78*,68*,65*
CN(C(=O)C1CCCO1)c1nnc(-c2ccncc2)s1 (stereo unspecified),95,97,100,96,99,95
COc1ccc(S(=O)(=O)n2oc(=O)cc2-c2ccccc2)cc1,89,79*,94,83,90,79*
COC(=O)c1ccc(COc2ccc(/C=C(\C#N)c3nc4ccccc4[nH]3)cc2OC)o1,99,101,102,99,98,101
N#C/C(=C\c1ccc(-c2ccc(C(=O)O)cc2)o1)c1nc2ccccc2[nH]1,87,77*,71*,80,80,78*
CCN(CC)CCN1C(=O)C(=O)/C(=C(/O)c2cnn(-c3ccccc3)c2C)C1c1cccnc1 (stereo unspecified),98,100,101,99,98,100
COc1c(C)cc(Br)cc1C(=O)O,102,112,120*[activator],111,101,116
CCOC(=O)C1=C(c2ccccc2)Nc2nc(C)nn2C1c1cccc(OC)c1OC (stereo unspecified),98,100,104,98,99,99
CS(=O)(=O)c1ccc(C(=O)OCC(=O)NC(=O)C2CCCCC2)cc1[N+](=O)[O-],100,82,89,87,71*,68*
COc1ccc(C(=O)c2c(O)cc(-c3ccc(OC)cc3)oc2=O)cc1,125*[activator],118,137*[activator],118,116,117
SMILES,Rab7 wt modul,Rab2 wt GTP,Rac1 wt GTP bind,HRas wt GTP bind,Rac1 act GTP bind,Cdc42 wt GTP
Cc1c(C(O)CN2CCN(Cc3ccc4c(c3)OCO4)CC2)c2ccccc2n1C (stereo unspecified),99,99,103,100,99,100
COC(=O)c1cn(-c2ccc(Cl)cc2)c(=O)c2ccccc12,96,101,106,101,100,103
C/C(=N\NC(=O)c1c[nH]c2ccccc12)c1ccc(C)o1,92,85,79*,84,92,84
CC(C)CCn1c(CN2CCN(Cc3ccccc3)CC2)nc2c1c(=O)n(C)c(=O)n2C,105,123*[activator],159*[activator],116,120*[activator],156*[activator]
COc1cccc(-c2nnc3sc(-c4ccco4)nn23)c1,102,103,107,103,102,107
O=C(Cc1cccc2ccccc12)Nc1ccc(N2CCOCC2)cc1,97,95,103,98,98,97
COc1ccccc1OCCn1cc(C(=O)O)c2ccccc21,109,114,120*[activator],111,120*[activator],114
Cc1cc(C)c2c(c1)SC1=NC(c3ccccc3)(C(F)(F)F)NC(=O)N12 (stereo unspecified),99,100,103,100,98,99
Cc1cc2[nH]c3c(c[n+](C)c4ccccc34)c2cc1C,94,87,76*,87,94,85
COc1cc(/C=C/C(=O)Nc2nc3ccc(S(=O)(=O)NC(C)C)cc3s2)cc(OC)c1OC,97,98,106,100,98,98
COCCOC(=O)c1c(C)oc2ccc(OC(=O)c3ccc4c(c3)OCO4)cc12,79*,76*,75*,83,73*,77*
O=C(Oc1ccc(C(=S)N2CCOCC2)cc1Br)c1cc(Cl)ccc1Cl,98,96,99,98,95,97
Cc1cc(C)nc(SCc2csc(-c3ccccc3)n2)n1,98,99,105,100,101,101
O=C(Oc1c(Br)cc(C(=S)N2CCOCC2)cc1Br)c1ccc(Cl)cc1,88,78*,80,80,77*,75*
Cc1ccc(N2CC(C(=O)NCc3ccc4c(c3)OCO4)CC2=O)cc1C (stereo unspecified),99,99,101,102,99,99
Cc1[nH]nc(SCC(=O)NCc2ccc(F)cc2)c1[N+](=O)[O-],100,101,104,101,102,104
O=C(OCc1ccccc1)c1cccnc1Cl,106,99,96,98,93,94
CC(C)CNS(=O)(=O)c1ccc(CCC(=O)Nc2ccc3c(c2)OCO3)cc1,102,102,101,102,96,102
